Experimental data as given in PubChem BioAssay (NCI).
About 83,000 compounds went through this panel and 20% of them were active in at least one assay; those are over-represented in the sample as a whole.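 How to read the values: 0–100, growth inhibition (40 = 60% inhibited); 0, no net growth; -100 to 0, cell death (-40 = 40% of starting cells died; -100 = all dead).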 Values without a mark were called inactive. The source made the active and inactive calls. The calls were made as follows: active = growth percent below 10; inactive = the rest.

How the values were obtained:
Assay in all cases: NCI-60 one-dose screen, 48 h (100 = growth as untreated, 0 = no growth, -100 = all killed)
Conditions in all cases: 10 µM unless noted
SR leukemia = test system: SR leukemia
RPMI-8226 leukemia = test system: RPMI-8226 leukemia
OVCAR-8 ovarian = test system: OVCAR-8 ovarian
OVCAR-5 ovarian = test system: OVCAR-5 ovarian
OVCAR-4 ovarian = test system: OVCAR-4 ovarian
SK-OV-3 ovarian = test system: SK-OV-3 ovarian
IGROV1 ovarian = test system: IGROV1 ovarian
OVCAR-3 ovarian = test system: OVCAR-3 ovarian
HS 578T breast = test system: HS 578T breast
NCI/ADR-RES ovarian = test system: NCI/ADR-RES ovarian
T-47D breast = test system: T-47D breast
BT-549 breast = test system: BT-549 breast
MDA-MB-435 melanoma = test system: MDA-MB-435 melanoma
SW-620 colon = test system: SW-620 colon
MCF7 breast = test system: MCF7 breast
HCT-116 colon = test system: HCT-116 colon
HCC-2998 colon = test system: HCC-2998 colon
KM12 colon = test system: KM12 colon

SMILES	growth (SR leukemia)	growth (RPMI-8226 leukemia)	growth (OVCAR-8 ovarian)	growth (OVCAR-5 ovarian)	growth (OVCAR-4 ovarian)	growth (SK-OV-3 ovarian)	growth (IGROV1 ovarian)	growth (OVCAR-3 ovarian)	growth (HS 578T breast)	growth (NCI/ADR-RES ovarian)	growth (T-47D breast)	growth (BT-549 breast)	growth (MDA-MB-435 melanoma)	growth (SW-620 colon)	growth (MCF7 breast)	growth (HCT-116 colon)	growth (HCC-2998 colon)	growth (KM12 colon)
Cc1c(-c2cnc3ccc(Cl)cc3c2C(=O)O)nnn1-c1ccc(Cl)cc1	95.9%	105%	101%	89.9%	106%	90.4%	108%	110%	109%	101%	88%	82%	105%	112%	98.5%	76.7%	102%	109%
COc1ccc(C(=O)/C=C/c2ccc(C)cc2)cc1S(N)(=O)=O	5.31% (active)	35.8%	29.3%	77%	84.1%	114%	28%	39.2%	84.9%	51.7%	94.1%	64.1%	88.3%	21.9%	22%	9.96% (active)	99%	44.3%
C=C1C(=O)O[C@H]2[C@H]1CC/C(COC(=O)NCc1ccc(Cn3c(=O)sn(CCCC)c3=O)cc1)=C\CC[C@@]1(C)O[C@@H]21	17.2%	-15.8% (active)	65.4%	71.9%	29.2%	107%	36.4%	-28.6% (active)	78.2%	103%	26.2%	53.3%	40.8%	-47% (active)	7.24% (active)	3.34% (active)	97.7%	101%
Nc1nc(N)c2c(n1)NC(c1ccc3c(c1)OCO3)CC(c1cccc(Nc3ccncc3)c1)=N2 (stereo unspecified)	53.1%	80.5%	83.8%	114%	98.7%	90.9%	79.7%	90.9%	81.4%	107%	88.5%	117%	50.5%	58%	63%	43.7%	88.1%	80%
CCOC(=O)c1c(N)sc2cc(O)ccc12	93%	110%	100%	100%	108%	111%	97.1%	97.9%	99.9%	100%	85.7%	93.3%	107%	117%	104%	98.5%	111%	89.1%
N#CSCc1cc(Cl)c(CSC#N)cc1Cl	10.8%	48.6%	94.9%	82.9%	80.5%	101%	84.7%	71.3%	82.3%	84.5%	90%	39.7%	34.9%	20.6%	24.5%	34.7%	97%	85.5%
O=C(OCC(O)(CO)C(=O)NC12CC3CC(CC(C3)C1)C2)c1ccc(Cl)cc1 (stereo unspecified)	86%	105%	92.2%	100%	107%	99.7%	110%	101%	88.5%	98.6%	88.9%	102%	101%	103%	91.6%	99.8%	106%	103%
Cc1c2ccncc2c(C)c2c1c1ccccc1n2CCCCCC(=O)O	65.1%	86.3%	79.5%	109%	94.3%	95.6%	76.9%	93.1%	88.5%	80.1%	86.5%	89.4%	99.2%	82.4%	77.6%	75.8%	104%	82.3%
Cc1c(C)c2c(c(C)c1OC(=O)CCC(=O)[O-])CCC(C)(CCCCCCCCCCC[P+](c1ccccc1)(c1ccccc1)c1ccccc1)O2 (stereo unspecified)	-25.5% (active)	-47.7% (active)	3.73% (active)	13.5%	-1.74% (active)	-27% (active)	-13.1% (active)	-76.4% (active)	-15% (active)	74.3%	-41.6% (active)	-60.2% (active)	-89% (active)	9.14% (active)	-28.2% (active)	-9.97% (active)	-70.3% (active)	-87.7% (active)
Cc1nc2ccccc2c(/C=C/c2ccc(Cl)cc2)c1C(=O)/C=C/c1ccccc1	11.5%	-11.8% (active)	-2.61% (active)	-21.8% (active)	33.1%	57.4%	0.031% (active)	-35.1% (active)	25%	0.775% (active)	9.61% (active)	26.7%	-53.2% (active)	1.45% (active)	11.2%	-53.4% (active)	-12% (active)	10.7%
CCCCCCC/C=N/NC(=O)c1ccc(-n2cc(-c3ccccc3)nn2)cc1	79.4%	94.3%	95.6%	89.9%	93.1%	87.8%	74.9%	102%	91.3%	86.9%	95.4%	82.1%	90.8%	95.6%	85.9%	97.5%	88%	86.8%
Oc1ccc(C(c2ccc(O)cc2)c2ccc(Cl)cn2)cc1	90%	98.2%	-11.1% (active)	72.7%	-14.8% (active)	86.8%	28.9%	-34.5% (active)	-29.9% (active)	-36.1% (active)	-34.4% (active)	-30.1% (active)	101%	106%	-17.3% (active)	27.6%	1.05% (active)	20.8%
Cc1ccc(S(=O)(=O)N(CCC(=O)O)c2ccccc2)cc1	99.3%	93.2%	101%	111%	114%	105%	123%	110%	121%	110%	100%	93.2%	107%	104%	91.8%	95.1%	112%	98.9%
O=C(CSc1nc(-c2ccccc2)cn1-c1ccc(Cl)cc1)c1ccc([N+](=O)[O-])cc1	72.2%	80.4%	94.1%	95.4%	92.8%	96.6%	96.5%	78.8%	62.8%	91.2%	71.3%	86.8%	83.5%	73.8%	76.1%	66.9%	99.6%	82.6%
CN1C(=O)N(C)C2C1NN=c1s/c(=C\c3ccc(F)cc3)c(=O)n12 (stereo unspecified)	26.8%	66.5%	29.5%	48.6%	28.6%	33.1%	11%	7.29% (active)	14.8%	10.3%	13.3%	44.2%	-19% (active)	10.2%	4.25% (active)	4.86% (active)	57.8%	18.9%
C=CN(C(=O)N1CCN(c2cc3c(cc2F)c(=O)c(C(=O)O)cn3C2CC2)CC1)c1nc(-c2ccc(C)cc2)cs1	13.7%	7.02% (active)	14.1%	38.5%	23.3%	-5.97% (active)	22.4%	5.61% (active)	13.8%	44.9%	36.3%	11.9%	22.1%	20.8%	7.94% (active)	10.9%	39%	21.9%
Cc1ccc(C2=Nc3c(N)nc(N)nc3NC(c3cccc(Nc4ccnc5cc(C(F)(F)F)ccc45)c3)C2)cc1 (stereo unspecified)	-8.2% (active)	-19.2% (active)	36.2%	105%	58.2%	31.4%	36.1%	12.6%	26.3%	30.1%	46.9%	94%	-40.1% (active)	19.1%	6.88% (active)	1.85% (active)	35%	15%
